# Results as given in PubChem BioAssay (NCI).
# About 79,000 compounds went through this panel and 15% of them were active in at least one assay; those are over-represented in the sample as a whole. Unmarked numbers belong to inactive results. The source made the active and inactive calls. No stated cut-off is given here; in the data, active means growth inhibition above about 70%; inactive means the rest.
# Assay: NCI Yeast Anticancer Drug Screen. Data for the mlh1 strain (AID 171);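 further: 0% = growth of vehicle-treated control cultures of the same strain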
# Conditions: S. cerevisiae mlh1 strain growth inhibition, stronger effect = higher value
# Protocol: Growth inhibition of yeast strains with defined genetic alterations is measured as a screen for potential anti-cancer activity. Selected strains with alterations in DNA damage repair or cell cycle control were exposed to compounds and growth inhibition was measured relative to vehicle treated controls. The strain used in this assay is mlh1
SMILES,growth inhibition (at 1.2 µM) [%],growth inhibition (at 3.7 µM) [%],growth inhibition (at 11.0 µM),growth inhibition (at 33.0 µM),growth inhibition (at 100.0 µM)
Nc1ncnc2c1ncn2C1OC(CO)CC1O (stereo not given),-22,-5,15%,66%,91% (active)
COc1cc2ccnc(-c3c4ccccc4c(N)c4c(OC)c(OC)ccc34)c2cc1OC,-4,-2,0%,2%,52%
CCCCC/C(=C(\C#N)C(=O)OCC)c1ccccc1,-2,1,5%,10%,18%
CCCC(=O)Oc1c(C)cc([N+](=O)[O-])cc1[N+](=O)[O-],2,12,99% (active),99% (active),99% (active)
CC(C)c1ccc(NC(=S)NC(=O)c2ccccc2)cc1,-11,2,29%,60%,56%
CN(C)Cc1cc(N=Nc2ccc(Cl)cc2)ccc1OC(=O)c1ccccc1,2,2,4%,31%,67%
C/C=C/SC(=Nc1ccccc1)Nc1ccccc1,-4,-3,-6%,-5%,98% (active)
CC(=O)Nc1ccc2c(c1)Cc1cc(N=C3C=CC(=O)O3)ccc1-2,12,25,93% (active),99% (active),99% (active)
